Assay outcomes from PubChem.
KB-V1 MDR tox – kills drug-selected multidrug resistant KB-V1 cells; actives 3.4% (n = 400,000); KB-V1 MDR cells viability, CellTiter-Glo, 72 h; Potency, µM (doses to about 46.1 µM), actives largely listed as cytotoxic; also: potency is read from the fitted curve at half-maximal effect; nearly all actives have a fitted effect of over 60% in size
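Potencies derive from concentration-effect curves fitted to normalized luminescence (CellTiter-Glo) of KB-V1 cells treated for 72 h at 37 degrees C in phenol-red-free DMEM containing 10% FBS.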
Nrf2 block – Nrf2 pathway inhibition | A549 ARE-Fluc reporter, luciferase luminescence, 18-24 h | Potency, µM (highest dose often 46 µM), for the others: top-dose activity change, negative = inhibition, actives largely listed as inhibitors | actives 2.1% (n = 360,000) | AID 504444; also: potency is read from the fitted curve at half-maximal effect; nearly all actives have a fitted effect of over 60% in size
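Nrf2 activity is the BugLite luminescence, read 15 min after reagent at room temperature, following CellTiter-Fluor cytotoxicity readout (30 min, 37C). Compound titrations were applied for 18-24 h to 5000 A549 ARE_Fluc cells/well in 5% FBS OPTI-MEM.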
PI4K2A inh – inhibitors of human PI4K2A. Q9BTU6. purified PI4K2A, ADP-Glo luminescence, 1 h; active compounds read low. activity change, negative = inhibition, % at 76.9 µM. actives 0.13% (n = 420,000). AID 1346378; in the data active = activity change below about -50%; inconclusive = mostly about -30% to -49%;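 also: -100% = wells without enzyme as full effect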
Target sequence (Q9BTU6 whole entry, looked up): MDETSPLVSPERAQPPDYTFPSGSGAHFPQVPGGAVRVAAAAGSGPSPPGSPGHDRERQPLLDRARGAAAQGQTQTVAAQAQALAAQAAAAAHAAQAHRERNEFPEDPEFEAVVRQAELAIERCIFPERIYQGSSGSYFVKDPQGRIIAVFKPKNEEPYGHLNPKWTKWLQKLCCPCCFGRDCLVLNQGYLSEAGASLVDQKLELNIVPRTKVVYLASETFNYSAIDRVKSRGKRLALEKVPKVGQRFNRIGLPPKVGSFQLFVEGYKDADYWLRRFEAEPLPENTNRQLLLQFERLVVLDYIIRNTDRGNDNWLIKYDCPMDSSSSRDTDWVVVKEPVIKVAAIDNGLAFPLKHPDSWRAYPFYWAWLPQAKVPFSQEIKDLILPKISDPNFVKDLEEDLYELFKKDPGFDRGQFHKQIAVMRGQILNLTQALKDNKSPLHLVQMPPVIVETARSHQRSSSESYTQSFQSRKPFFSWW
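ADP-Glo luminescence measured ADP generated by PI4K2A enzyme (4 ug/mL before mixing) with 1.2 mM PI substrate (pre-mix) and 300 microM ATP (pre-mix). Tris pH7.5 buffer with MgCl2, Triton X-100; 1 h reaction at ambient temperature.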
Giardia killer – kills Giardia lamblia. Giardia lamblia trophozoite viability. activity change, % at 7.66 µM, hits read low. actives 0.15% (n = 340,000); in the data active = activity change below about -80%; inconclusive = between about -30% and that limit;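 also: parasites exposed to compound for two days anaerobically before the ATP read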
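Killing of trophozoites was scored by loss of ATP luminescence after a 48 hrs anaerobic exposure to compounds at 37 deg C, using 100 cells per well.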
A549 viability – A549 cytotoxicity, counter-screen for Nrf2 inhibitors; Potency, µM (series often up to 46 µM), inactives show at the highest dose activity change, negative = cytotoxicity, actives largely listed as inhibitors; AID 504648; actives 0.16% (n = 390,000); A549 ARE-Fluc cells, CellTiter-Fluor viability, 18-24 h; also: potency is read from the fitted curve at half-maximal effect
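Cytotoxicity counterscreen: CellTiter-Fluor fluorescence was measured in A549 ARE_Fluc cells after 18-24 h of compound exposure in a concentration series. The subsequent BugLite luminescent read reports ARE-luciferase activity.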
KB-3-1 cytotox – KB-3-1 parental cell cytotoxicity; KB-3-1 viability, CellTiter-Glo ATP luminescence, 72 h; Potency, µM (titrated, usually from 46.1 µM), hits mostly cytotoxic; AID 1347075; actives 1.4% (n = 400,000); also: potency is read from the fitted curve at half-maximal effect; nearly all actives have a fitted effect of over 60% in size
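KB-3-1 cells, DMEM (no phenol red) + 10% FBS; compound by pin transfer, 72 h, 37 °C. Readout: CellTiter-Glo luminescence after 10 min. Data normalized, curve-fitted.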
Numbers without * were called inactive; i = inactive; ? = inconclusive; . = no result shown; [ ] = another dose, or the depositor's remark. Sampled rows, rich in hits. Any-hit rate of the full collection: about 5.7%. Unless noted, calls follow the shape of the dose curve; as a rule, active = well fitted curve in the direction sought with a large enough effect; inconclusive = small, poorly fitted or top-dose-only effect, or another doubt; inactive = no such curve, though single readings can be large; an effect the other way counts as inactive or inconclusive. Unless noted, % is scaled to controls: 0 for no effect and ±100 for the full control effect.

SMILES	KB-V1 MDR tox	Nrf2 block	PI4K2A inh	Giardia killer	A549 viability	KB-3-1 cytotox
Nc1c(C(O)(C(F)(F)F)C(F)(F)F)cc(C(O)(C(F)(F)F)C(F)(F)F)c2ccccc12	i	14.6µM*	-13.1	-1.3	?	i
CCCN(CCC)CCCNC(=O)c1cc2c(=O)n(CC)c3ccccc3c2s1	?	-1.6%	4.6	10.4	3.3%	23.1µM*
O=C(NC(=S)Nc1cccc(Cl)c1N1CCCCC1)c1ccc2c(c1)OCCO2	14.6µM*	13.8%	-5.4	-10.6	-13.2%	i
Cc1ccc(-c2nnc(NC(=O)Nc3ccc4ccccc4c3)s2)cc1	?	.	.	.	.	i
COc1ccc(NC(C)C(=O)N/N=C/c2ccc([N+](=O)[O-])s2)cc1 (configuration not stated)	?	20.6µM*	11.1	-89.0*	?	i
O=C(c1cc(COc2ccc3ncccc3c2)on1)N1CCC[C@H]1CO	.	9.2µM*	-4.8	-6.2	-19.6%	.
O=C(COC(=O)c1cccc(S(=O)(=O)N2CCOCC2)c1)c1ccccc1	i	?	3.6	-16.4	1.6%	i
COC(=O)[C@H](CC(C)C)N1Cc2nnn(Cc3ccc(C)cc3)c2-c2cc(F)ccc2S1(=O)=O	.	.	-2.2	.	.	.
Cc1ccc(NC(=O)C2CCN(S(=O)(=O)c3cc([N+](=O)[O-])ccc3Cl)CC2)nc1	i	20.6µM*	2.7	?	-16.8%	i
O=C(c1ccco1)N1CCN(c2nc(C3CC3)nc3c2nnn3Cc2ccccc2Cl)CC1	?	16.4µM*	9.1	-6.4	0.8%	?
Cc1ccc2c(c1)-c1c(cnn1CC(=O)NCCc1ccccc1F)CO2	.	.	-1.0	.	.	.
Cc1ccc(S(=O)(=O)C2C(=O)N(C)C3(C)CC2c2ccccc2O3)cc1C (configuration not stated)	?	0.3%	0.0	6.7	4.2%	i
Cc1cc(C)n2nc(SCC(=O)Nc3cccc(C(F)(F)F)c3)nc2n1	20.6µM*	?	-2.8	.	-11.5%	?
Cn1c(SCc2ccc(Br)cc2)nc2ccccc2c1=O	?	?	2.0	1.0	8.0%	i
COC(=O)CSC1=C(C#N)C(c2ccc(F)cc2)CC(=O)N1 (configuration not stated)	i	-0.4%	-1.6	-1.2	-3.6%	i
O=C(CSc1ncnc2nc[nH]c12)N1CCN(c2ccc(Cl)cc2)CC1	?	?	-5.0	-0.4	-25.0%	18.4µM*
COc1cc(/C=N/Nc2nc3ccccc3[nH]2)ccc1O	18.4µM*	-15.5%	3.6	-1.7	-28.8%	i
O=C(CSc1n[nH]c(-c2ccc(Cl)cc2Cl)n1)Nc1ccccn1	16.4µM*	14.4%	3.8	0.6	-5.1%	i
COc1ccc(S(=O)(=O)N2CCc3cc(OC)c(OC)cc3C2)cc1	i	-1.4%	1.6	6.3	2.2%	i
CCCCCCc1ccc(NC(=O)[C@@H]2CC=C[C@@H]3CCN(Cc4ccccc4)C(=O)[C@@H]32)cc1	.	.	-2.3	.	.	.
Cc1ccc(NC(=O)CSc2ccc(-c3ccccn3)nn2)cc1	?	?	-1.2	-7.5	-9.7%	i
COc1ccc2nc3c(cc2c1)c(NC(=O)c1cccs1)nn3CC(C)C	?	.	-5.0	-18.4	-4.0%	?
CCOc1ccc(NC(=O)CN2CCN(C3c4ccccc4-c4ccccc43)CC2)cc1	18.4µM*	9.7%	6.6	-7.6	-4.1%	i
CCOc1ccc(C2=Nn3c(nnc3-c3ccc(OC)cc3)SC2)cc1	3.26µM*	?	0.0	18.3	-20.7%	2.91µM*
Cc1ccc(NC(=S)NC(NC(=O)c2ccccc2)C(Cl)(Cl)Cl)c(C)c1 (configuration not stated)	16.4µM*	20.6µM*	-1.4	-5.7	?	?
O=C(NCc1ccccn1)c1cc(-c2ccccc2)nc2ccccc12	i	3.5%	1.3	-2.0	-2.2%	i
